Measurements reported in PubChem BioAssay (NCATS).
Calls of active or inactive are those of the source. The call rests on the fitted dose curve.

Assay: Cell Proliferation Assay Versus the ED40515 IL2 Independent ATL cell lines (AID 1053194)
Details: ED40515 IL2-independent ATL cells
Description: Adult T-cell leukemia (ATL) develops in individuals infected with human T-cell lymphotropic virus-1 (HTLV-1). Clinically, ATL is subclassified into four subtypes: smoldering, chronic, lymphomatous, and acute. Two autocrine loops (IL-2/IL-2Ralpha and IL-15/IL-15Ralpha) and one paracrine stimulation loop that involves IL-9 expression by ATL cells and IL-9Ralpha expression on monocytes are required to maintain viability and proliferation in the smoldering and chronic forms of the disease. These assays examined the differential response profiles for the MIPE library of approved and investigational drugs versus an IL2 dependent and independent matched ATL cell line, with the current submission examining the differential response profiles for drugs on an IL2 independent matched ATL cell line
Plate log growing ED40515 -IL2 cells: 1000cells/ well in 5uL phenol red free RPMI +5% FBS +1x p/s, Glutamine using 1536 well white griener tissue culture plates and multidrop cassette acoustic dispensing Columns 1 and 3 DMSO Columns 2 and 4, 9.2 uM Bortezomib Incubate 48 hours for celltiter glo 37C with 5%CO2 and 95% humidity with low evaporation lids Dispense 3 uL per well of cell titer glo with multidrop Incubate for 15 minutes at RT Read on VL/2 using Luminesence Wheel (Filter A)

Question: For `CC(C)OC(=O)C1=CN(C(=O)c2ccc(F)c(F)c2)CC(C)(C)c2c1[nH]c1ccccc21`, which Potency is on record?
Answer: 11.8 µM (active)

Question: Which Potency does the source give for `C[C@@H]1C[C@H]2[C@@H]3CCC4=CC(=O)C=C[C@]4(C)C3(F)[C@@H](O)C[C@]2(C)[C@@]1(O)C(=O)CO` (stereo not given in full) here?
Answer: 20.9 µM (active)

Question: Which Potency does the source give for `CCCS(=O)(=O)Nc1ccc(F)c(C(=O)c2c[nH]c3ncc(Cl)cc23)c1F` here?
Answer: 13.2 µM (active)

Question: For `CCOc1cc(C=C2C(=O)N(c3ccccc3)N=C2C)cc(Cl)c1OCC(=O)OC`, which Potency is on record?
Answer: 29.6 µM (active)

Question: With `O=C(Nc1nc2ccccc2n1CCN1CCOCC1)c1cccc([N+](=O)[O-])c1` as the compound, how does the Potency read?
Answer: 18.7 µM (active)

Question: For `O=C(c1cc(Cc2n[nH]c(=O)c3ccccc23)ccc1F)N1CCN(C(=O)C2CC2)CC1`, which Potency is on record?
Answer: 16.6 µM (active)

Question: For `OC(CN1CCC(Cc2ccc(F)cc2)CC1)c1ccc(Cl)cc1` (stereo not given), which Potency is on record?
Answer: 26.4 µM (active)

Question: Which Potency does the source give for `CCc1ccc(CCOc2ccc(CC3SC(=O)NC3=O)cc2)nc1` (stereo not given) here?
Answer: 23.5 µM (active)

Question: With `CCN(CC)CCCC(C)Nc1nc(C)cc(Nc2ccc3nc(C)cc(N)c3c2)n1` (stereo not given) as the compound, how does the Potency read?
Answer: 26.4 µM (active)

Question: With `Cc1oncc1C(=O)Nc1ccc(C(F)(F)F)cc1` as the compound, how does the Potency read?
Answer: 14.8 µM (active)

Question: With `CC1(C)Cc2c(-c3ccccc3)c(-c3ccc(Cl)cc3)c(CC(=O)O)n2C1` as the compound, how does the Potency read?
Answer: 11.8 µM (active)

Question: For `Cc1csc(NC(=O)c2sc3nc4c(c(C(F)(F)F)c3c2N)CCC4)n1`, which Potency is on record?
Answer: 26.4 µM (active)

Question: With `COc1ccc(-c2ccc3c(N4CCOCC4)nc(N4C[C@@H](C)O[C@@H](C)C4)nc3n2)cc1CO` as the compound, how does the Potency read?
Answer: 0.59 µM (active)

Question: For `CCc1cc(Nc2nccc(-c3c(-c4ccc(OC)c(C(=O)Nc5c(F)cccc5F)c4)nc4ccccn34)n2)c(OC)cc1N1CCC(N2CCN(S(C)(=O)=O)CC2)CC1`, which Potency is on record?
Answer: 4.69 µM (active)

Question: Which Potency does the source give for `CO[C@@H]1[C@H](N(C)C(=O)c2ccccc2)C[C@H]2O[C@]1(C)n1c3ccccc3c3c4c(c5c6ccccc6n2c5c31)C(=O)NC4` here?
Answer: 0.743 µM (active)

Question: With `C#Cc1cccc(Nc2ncnc3cc(OCCOC)c(OCCOC)cc23)c1` as the compound, how does the Potency read?
Answer: 11.8 µM (active)

Question: With `Cc1cc(Nc2nc(N[C@@H](C)c3ncc(F)cn3)ncc2Cl)n[nH]1` as the compound, how does the Potency read?
Answer: 14.8 µM (active)

Question: For `COc1ccc(CCN2CCN(CCCc3ccccc3)CC2)cc1OC`, which Potency is on record?
Answer: 7.43 µM (active)

Question: Which Potency does the source give for `Clc1ccc(Nc2nnc(Cc3ccncc3)c3ccccc23)cc1` here?
Answer: 33.2 µM (active)

Question: Which Potency does the source give for `OCCC#Cc1nc(-c2ccc(F)cc2)c(-c2ccncc2)n1CCCc1ccccc1` here?
Answer: 23.5 µM (active)

Question: Which Potency does the source give for `COc1ccc2nc(S(=O)Cc3ncc(C)c(OC)c3C)[nH]c2c1` (stereo not given) here?
Answer: 1.05 µM (active)

Question: With `C/C(=C\C(=O)Nc1ccccc1C(=O)O)c1ccc2ccccc2c1` as the compound, how does the Potency read?
Answer: 8.33 µM (active)

Question: Which Potency does the source give for `CCN(CCCO)CCCOc1ccc2c(Nc3cc(CC(=O)Nc4cccc(F)c4)[nH]n3)ncnc2c1` here?
Answer: 26.4 µM (active)

Question: Which Potency does the source give for `CCOC(=O)N[C@@H]1CC[C@@H]2[C@@H](C1)C[C@H]1C(=O)O[C@H](C)[C@H]1[C@@H]2C=Cc1ccc(-c2cccc(F)c2)cn1` here?
Answer: 16.6 µM (active)

Question: For `Cc1ccccc1C(C(=O)NC1CCCC1)N(C(=O)Cn1cnc2ccccc21)c1cccc(F)c1` (stereo not given), which Potency is on record?
Answer: 20.9 µM (active)

Question: Which Potency does the source give for `CC(C)(N)C(=O)N[C@H](COCc1ccccc1)C(=O)N1CCC2(CC1)CN(S(C)(=O)=O)c1ccccc12` here?
Answer: 7.43 µM (active)

Question: For `CC(=O)NC(C)c1ccc(Oc2ccc(OC(C)C)cc2)cc1` (stereo not given), which Potency is on record?
Answer: 10.5 µM (active)

Question: For `Cc1cc([C@@H](C)Nc2ccccc2C(=O)O)c2nc(N3CCOCC3)cc(=O)n2c1`, which Potency is on record?
Answer: 20.9 µM (active)

Question: With `CCOc1cc(N2CCC(O)CC2)ccc1Nc1ncc2c(n1)N(C)c1ccccc1C(=O)N2C` as the compound, how does the Potency read?
Answer: 5.26 µM (active)

Question: With `Cc1ccc2c(c1)C(=O)[C@@]1(O)CCN(c3ccccc3)C1=N2` as the compound, how does the Potency read?
Answer: 13.2 µM (active)

Question: Which Potency does the source give for `CN(C)C(=O)c1ccc(S(=O)(=O)c2ccc(NC(=O)[C@@](C)(O)C(F)(F)F)c(Cl)c2)cc1` here?
Answer: 9.35 µM (active)

Question: For `C[C@]12CC[C@H](O)CC1=CC[C@@H]1[C@H]2CC[C@]2(C)C(c3cccnc3)=CC[C@H]12`, which Potency is on record?
Answer: 26.4 µM (active)

Question: Which Potency does the source give for `COCCNCCCn1c(C(=O)CF)c(-c2ccc(C)cc2)c2c(N)ncnc21` here?
Answer: 9.35 µM (active)

Question: For `C[C@@H]1CN(Cc2ccc(F)cc2)[C@@H](C)CN1C(=O)c1cc2c(C(=O)C(=O)N(C)C)cn(C)c2cc1Cl`, which Potency is on record?
Answer: 37.2 µM (active)

Question: With `CNC(=O)c1ccc(N2C(=S)N(c3ccc(C#N)c(C(F)(F)F)c3)C(=O)C2(C)C)cc1F` as the compound, how does the Potency read?
Answer: 23.5 µM (active)

Question: For `CCCCCCCc1ccc(CCc2cccc(O)c2C(=O)O)cc1`, which Potency is on record?
Answer: 16.6 µM (active)

Question: With `O=C(NOC[C@H](O)CO)c1ccc(F)c(F)c1Nc1ccc(I)cc1F` as the compound, how does the Potency read?
Answer: 33.2 µM (active)

Question: For `O=C1CCCC2=C1C(c1[nH]ncc1Cl)N=C(Nc1nc3ccccc3o1)N2` (stereo not given), which Potency is on record?
Answer: 16.6 µM (active)

Question: For `CCCn1c(=O)c2[nH]c(C34CC5CC3C[C@@H](C5)C4)nc2n(CCC)c1=O`, which Potency is on record?
Answer: 18.7 µM (active)

Question: With `N#CC[C@H](C1CCCC1)n1cc(-c2ncnc3[nH]ccc23)cn1` as the compound, how does the Potency read?
Answer: 20.9 µM (active)
